We go through 40 compounds from PubChem BioAssay (Tox21).

Where “and” joins values, the source holds several entries; their conditions need not be identical. Equal entries are not always repeated. Inconclusive results are not listed. Where a call stands in place of a potency, no number is given. A structure can be active in one record and inactive in another. Calls of active or inactive are those of the source. Calls come from the whole dose curve; as a rule, active = well fitted inhibition curve with a large enough effect in the repeat runs; inconclusive = weak or mixed curves, or effect the other way; inactive = no such curve, though single readings can be large or run the other way.
Potency is the fitted concentration of half-maximal effect.

For the assay, the target named is Nuclear receptor ROR-gamma (Homo sapiens) (UniProt P51449). As to the kind of experiment: qHTS assay to identify small molecule antagonists of the retinoid-related orphan receptor gamma (ROR-gamma) signaling pathway (AID 1159521; note: nearly all actives have a fitted effect of over 50% in size). Conditions: Tet-on RORgamma CHO cells, RORE-luciferase, 16 h; series mostly up to 92.4 µM. The text has this: U.S. Tox21 Program National Center for Advancing Translational Sciences [NCATS] NIH Chemical Genomics Center [NCGC] U.S. Environmental Protection Agency [EPA] National Institutes of Environmental Health Sciences [NIEHS] National Toxicology Program [NTP] U.S. Food and Drug Administration [FDA] Tox21 Assay Overview: Nuclear steroid hormone receptors are involved in many biological processes including inflammatory responses, cell proliferation, and apoptosis. Environmental factors or compounds disrupting these nuclear receptor pathways and gene expression may promote susceptibility to immunotoxicants and autoimmune diseases. One important group of these expression factors are the retinoid-related orphan receptors. To assess compounds that may interfere with the retinoid-related orphan receptor gamma (ROR-gamma) transcription factor, a cell-based luciferase assay was used. The CHO cell-based assay utilizes a TET-inducible ROR expression factor and ROR response element-LUC reporter gene. Reporter gene activity was induced using Doxycycline Hyclate and measured after 16 hr incubation. Tet-on ROR gamma CHO cells were used to screen against the Tox21 10K compound library for ROR gamma antagonists by quantification of decreased reporter gene activity in terms of decreased luminescence.
Tox21 Assay Protocol Summary: Tet-on ROR gamma CHO cells were dispensed at 1,000 cells in 4 uL of culture medium per well into white wall/solid bottom 1536-well plates using a Multidrop Combi (Thermo Scientific, Waltham, MA) dispenser. Following incubation at 37 C and 5% CO2 for 4 hr, 23 nL of compounds dissolved in DMSO, positive controls or DMSO only were transferred by a Pintool station (Kalypsys, San Diego, CA) and after 2 hr incubation at 37 C, one ul of 1 uM (final concentration) of Doxycycline Hyclate was added to all the wells by using a Flying Reagent Dispenser (FRD) (Aurora Discovery, San Diego, CA). After 16 hr incubation at 37 C and 5% CO2, 5 uL of ONE-Glo reagent (Promega Corporation, Madison, WI) was added to each assay plate using FRD. After 30 min incubation at room temperature, luminescence was quantified on a ViewLux plate reader (Perkin Elmer, Waltham, MA).
On the technique in general: In qHTS, concentration-response curves come from the screen itself.
Regarding `Cc1ccc(-c2c(Cl)nc(C#N)n2S(=O)(=O)N(C)C)cc1`, the Potency is 21.7 µM (active).

Consider `C=CC[C@]1(O)CC[C@H]2[C@@H]3CCC4=CC(=O)CCC4=C3C=C[C@@]21C`, for which the Potency was 2.98 µM (active).

For `CCOP(O)OCC`, the Potency result is “inactive”.

For the compound `[O-][Cl+]O`, the Potency entry was “inactive”.

Turning to `C=CC(=O)OCC(C)C`, the Potency result was “inactive”.

Turning to `O=S1OC[C@@H]2[C@H](CO1)[C@]1(Cl)C(Cl)=C(Cl)[C@@]2(Cl)C1(Cl)Cl` (stereo not given in full), the Potency was 54.5 µM (active).

As to `Cc1ccc2ccccc2c1`, the Potency result was “inactive”.

Regarding `O=NN1CCCCCC1`, the Potency entry was “inactive”.

Take `CCOP(=S)(OCC)Oc1nc(Cl)c(Cl)cc1Cl`: the Potency is 27.4 µM (active) and inactive.

Take `CC/C(=N\OC/C=C/Cl)C1=C(O)CC(C2CCOCC2)CC1=O` (stereo not given): the Potency result is “inactive”.

For the compound `CC(C)(Cl)[N+](=O)[O-]`, the Potency result is “inactive”.

For `CCCCCCCCCCOC(=O)c1ccccc1C(=O)OCCCCCCCCCC`, the Potency result was “inactive”.

Regarding `C=CCC1([C@H](C)CCC)C(=O)NC(=O)NC1=O`, the Potency entry is “inactive”.

For the compound `CNC(C)Cc1ccccc1OC` (stereo not given), the Potency entry is “inactive”.

As to `Nc1nc(N)nc(N)n1`, the Potency entry is “inactive”.

As for `COP(=S)(OC)Oc1cc(Cl)c(I)cc1Cl`, the Potency result was “inactive”.

With `CC(Cl)C(C)Cl` (stereo not given), the Potency result is “inactive”.

As for `CC(C)(C)c1cc([N+](=O)[O-])cc([N+](=O)[O-])c1O`, the Potency is 6.09 µM (active).

Turning to `CC1Sc2c(C(=O)O)c(=O)c3cc(F)c(N4CCNCC4)cc3n21` (stereo not given), the Potency entry was “inactive”.

Take `Sc1ccccc1Cl`: the Potency entry was “inactive”.

Consider `COCCOCCO`, for which the Potency result is “inactive”.

As to `COC(=O)C(Cl)C(=O)OC`, the Potency result is “inactive”.

Turning to `ClCc1ccccc1`, the Potency result is “inactive”.

Turning to `O=C(O)CC(Cl)C(=O)O` (stereo not given), the Potency entry was “inactive”.

With `CCC(Br)(CC)C(=O)NC(N)=O`, the Potency result is “inactive”.

Regarding `CCCCN(N=O)C(=N)N[N+](=O)[O-]`, the Potency entry was “inactive”.

Regarding `CCCCOC(=O)c1ccccc1C(=O)OCc1ccccc1`, the Potency entry is “inactive”.

For `COC(=O)C(Br)CBr` (stereo not given), the Potency result is “inactive”.

As to `O=[N+]([O-])c1ccc(F)c([N+](=O)[O-])c1`, the Potency was 49 µM (active).

As to `c1cc2ccc3cccc4ccc(c1)c2c34`, the Potency entry was “inactive”.

Consider `Brc1ccccc1`, for which the Potency entry is “inactive”.

As to `CCOC(=O)C(Cl)C(C)=O` (stereo not given), the Potency entry is “inactive”.

`[CH3][Sn]([CH3])([Cl])[Cl]`: the Potency was 4.93 µM (active) and 6.86 µM (active).

For `NS(=O)(=O)C(F)(F)C(F)(F)C(F)(F)C(F)(F)C(F)(F)C(F)(F)C(F)(F)C(F)(F)F`, the Potency is 54.5 µM (active).

On to `CC(O)(CS(=O)(=O)c1ccc(F)cc1)C(=O)Nc1ccc(C#N)c(C(F)(F)F)c1` (stereo not given), for which the Potency was 25.2 µM (active).

Consider `CCOC(=O)CBr`, for which the Potency result was “inactive”.

`CN1C(=O)C(O)N=C(c2ccccc2)c2cc(Cl)ccc21` (stereo not given): the Potency result is “inactive”.

On to `CC(C)=CCOc1c2occc2cc2ccc(=O)oc12`, for which the Potency result was “inactive”.

Consider `C[N+](C)(C)CCCl`, for which the Potency result is “inactive”.

`O=C(CBr)Nc1ccc(Cl)cc1C(=O)c1ccccc1F`: the Potency result was “inactive”.
